TDP1 cell noCPT = qHTS for Inhibitors of human tyrosyl-DNA phosphodiesterase 1 (TDP1): qHTS in cells in absence of CPT; DT40 Tdp1-/- hTDP1 cells, no CPT, ATP luminescence, 48 h; Potency, µM (highest dose often 46.2 µM), inactives show top-dose activity change, negative = growth inhibition, most hits filed as inhibitors; actives 15% (n = 420,000); further: potency means the concentration at half of the fitted maximal effect; nearly all actives have a fitted effect of over 55% in size
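Luminescent ATP content (CellTiter-Glo) served as the growth readout. Knockout chicken DT40 cells expressing human TDP1 were exposed to compounds without camptothecin for a minimum 48 hr at 37 °C.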
IL-1B inflam inh = inhibitors of inflammasome signaling (IL-1 beta secretion); THP-1 LPS/ATP IL-1B secretion, AlphaLISA, 16 h; stronger effect = lower value; activity change, % at 57.5 µM; actives 4.7% (n = 360,000); AID 743279; in the data active means activity change below about -50%; inconclusive means mostly about -30% to -49%
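Secreted IL-1B measured by AlphaLISA bead assay after 16 h compound exposure of THP-1 cells; compounds (final up to 57.5 uM) added 1 h before LPS (250 ng/mL) and ATP (1.25 mM) stimulation; lower signal means less secretion.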
RORgamma inh = inhibitors of mouse ROR gamma transcriptional activity | P51450 | Drosophila S2 Gal4-RORgamma UAS-luciferase reporter, 20 h | actives 5.4% (n = 310,000) | Potency, µM (doses to about 53.6 µM), inactives show top-dose activity change, negative = inhibition, actives largely listed as inhibitors; further: potency means the concentration at half of the fitted maximal effect; nearly all actives have a fitted effect of over 60% in size
Target sequence (P51450 whole entry, looked up, the tested form may be a part): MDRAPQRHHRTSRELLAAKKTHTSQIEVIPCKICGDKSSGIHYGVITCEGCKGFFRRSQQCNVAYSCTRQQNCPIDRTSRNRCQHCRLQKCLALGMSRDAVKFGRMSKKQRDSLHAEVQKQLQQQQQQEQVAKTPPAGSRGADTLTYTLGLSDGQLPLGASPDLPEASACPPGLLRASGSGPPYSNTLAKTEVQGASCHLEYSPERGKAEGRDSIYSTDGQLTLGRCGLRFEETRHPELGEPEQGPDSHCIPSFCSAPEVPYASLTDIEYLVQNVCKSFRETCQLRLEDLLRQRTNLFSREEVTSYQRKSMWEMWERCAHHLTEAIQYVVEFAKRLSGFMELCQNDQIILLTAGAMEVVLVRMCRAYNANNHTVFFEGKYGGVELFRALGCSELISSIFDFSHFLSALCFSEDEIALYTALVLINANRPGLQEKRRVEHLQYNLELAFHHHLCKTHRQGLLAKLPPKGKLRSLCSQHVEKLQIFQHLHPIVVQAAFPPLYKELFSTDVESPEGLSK
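Luminescence from a UAS-regulated Photinus luciferase reporter in stably transfected Drosophila Schneider cells is measured; decreased signal marks ROR gamma inhibition. Fusion expression is induced by 700 uM copper sulfate for 20 hr.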
Gal4-VP16 FLuc = inhibits Gal4-VP16 luciferase reporter, ROR gamma counter-screen | Potency, µM (doses to about 53.6 µM), inactives show at the top dose activity, negative = inhibition, most hits filed as inhibitors | Drosophila S2 Gal4-VP16 UAS-luciferase, luminescence, 20 h | actives 3.5% (n = 310,000) | AID 2546;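 further: Gal4-VP16 expression switched on by copper sulfate through the metallothionein promoter; potency means the concentration at half of the fitted maximal effect; nearly all actives have a fitted effect of over 50% in size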
TDP1 cell CPT = DT40-hTDP1 cell growth loss with CPT | chicken DT40 Tdp1-/-;hTDP1 cells + 20 nM CPT, ATP luminescence, 48 h | Potency, µM (titrated, usually from 46.2 µM), for the others: top-dose activity change, negative = growth inhibition, usual class: inhibitors | actives 12% (n = 420,000) | AID 686979; further: potency means the concentration at half of the fitted maximal effect; nearly all actives have a fitted effect of over 55% in size
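Chicken DT40 Tdp1-/- cells complemented with human TDP1, 400 cells/well, exposed to compounds plus 20 nM camptothecin for at least 48 h at 37 C; viability read as ATP content by CellTiter-Glo luminescence.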
LDHA inh = inhibitors of human lactate dehydrogenase A; actives 0.15% (n = 480,000); activity change, % (values are at about 110 or 230 µM); purified LDHA, NADH/diaphorase-resazurin fluorescence; stronger effect = lower value; P00338; in the data active means activity change below about -30%; inconclusive means mostly about -25% to -30%;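 further: plate controls were DMSO wells for no effect and wells without enzyme for full effect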
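LDH5 2 nM; NADH 0.06 mM, pyruvate 0.2 mM; 200 mM Tris pH 7.4, EDTA, Tween-20; 5 min RT. Detection: diaphorase 0.133 mg/mL + resazurin 37 µM, fluorescence ex540/em590 at 0 and 20 min; normalized to enzyme-free and DMSO wells.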
* marks the source's active call; other numbers are inactive results; u = inconclusive; x = no result shown; [ ] = dose if it differs, or a comment. Compounds with a hit are over-represented: about 18% of the library has one in this group of screens. Unless noted, the call rests on the fitted dose curve; in most records, active means well fitted curve in the direction sought with a large enough effect; inconclusive means small, poorly fitted or top-dose-only effect, or another doubt; inactive means no such curve, though single readings can be large; an effect the other way counts as inactive or inconclusive. Unless noted, on the % scale 0 is the no-effect control and ±100 the full control effect.

SMILES | TDP1 cell noCPT | IL-1B inflam inh | RORgamma inh | Gal4-VP16 FLuc | TDP1 cell CPT | LDHA inh
O=C(O)c1ccccc1/C=N/Nc1nc(N2CCCCC2)nc(N2CCCCC2)n1 | x | x | -25% | -1% | x | x
C[C@@H]1CN([C@H](C)CO)C(=O)CCCn2nncc2CO[C@H]1CN(C)Cc1cccc(C(F)(F)F)c1 | -1% | -2 | x | x | 21µM* | -1
Cc1ccccc1N(CC(=O)NCCSc1ccccn1)S(=O)(=O)c1ccccc1 | u | -3 | -2% | 0% | -5% | 2
O=C(Nc1ccncc1)C1CCN(C(=O)c2ccc3ccccc3n2)CC1 | x | x | x | x | x | 1
Oc1ccccc1-c1nc(NCc2ccco2)c2ccccc2n1 | u | -21 | -27% | -10% | -18% | -7
Cc1nc2nc(SCC(=O)c3ccc(Cl)cc3)[nH]c2cc1Br | x | x | x | x | x | 1
COc1ccccc1NS(=O)(=O)c1cccc(NC(=O)Cc2cccs2)c1 | 26µM* | -4 | 3%[10 µM] | -7% | u | -14
CCc1ccc2[nH]c(=O)c(CN(Cc3ccccc3)C(=O)Nc3ccccc3OC)cc2c1 | u | -59* | 35% | -2% | u | -4
Cc1oc(-c2ccccc2)nc1CS(=O)CC(=O)N1CCc2ccccc2C1 (stereo not drawn) | 26µM* | 11 | u | -2% | 9.2µM* | 4
CC1CN(Cc2ccccc2)C(=S)N(c2ccccc2)C1=O (stereo not drawn) | -21% | 12 | x | x | -3% | -2
O=C(Cc1ccc(Cl)cc1)NC(=S)Nc1ccccc1N1CCOCC1 | u | 17 | 5µM* | 5µM* | -30% | -7
Cc1cccc(CN2CCC(C(N)=O)CC2)c1 | 8% | 10 | -16% | -1% | 2% | -3
COC(=O)c1ccc(OCc2ccccc2C#N)c(OC)c1 | x | x | x | x | x | 4
Cc1nn(C)c(C)c1CN(Cc1nc(-c2cc(F)ccc2F)oc1C)C1CC1 | u | -25 | 28µM* | -9% | u | 0
COC(=O)C1CCN(C2=C(NS(=O)(=O)c3ccc(Cl)cc3)C(=O)c3ccccc3C2=O)CC1 | -17% | 0 | 22% | -5% | u | 5
CNNC(=S)Nc1ccc(Cl)cc1 | -8% | -1 | u | 16% | 2% | -8
O=C(Nc1ccc2c(c1)OCCO2)C(c1ccnc2ccccc12)n1c(=O)c(-c2ccco2)nc2ccccc21 (stereo not drawn) | 15µM* | 5 | x | x | 7.3µM* | 2
NC(=O)[C@@H]1CCCN1C(C(=O)O)c1cn(CCC(=O)O)c2cc(Br)ccc12 (stereo partly drawn) | x | x | x | x | x | -1
O=C(NCCc1ccccc1)c1cnc2sc(N3CCOCC3)nn2c1=O | -9% | x | x | x | -13% | -2
CNC(=S)N1N=C(c2ccc(C)cc2)CC1c1ccc(OC)c(OC)c1 (stereo not drawn) | 15µM* | -16 | -28% | -5% | u | -1
CCCCn1nnc(NC(=S)NC(=O)c2cccs2)n1 | u | 0 | 1.1µM* | 1µM* | -22% | 1
CC(C)c1cccc(-c2csc(C(C)(O)c3ccc(F)c(F)c3)n2)c1 (stereo not drawn) | u | u | x | x | u | 5
Cc1ccc(C(=O)O/N=C(\N)c2cccc([N+](=O)[O-])c2)cc1 | -15% | 1 | 2% | -13% | -30% | -5
COc1ccccc1NC(=O)c1c(NCc2ccc(C)o2)sc2c1CCC(C)C2 (stereo not drawn) | u | x | x | x | 18µM* | 6
COc1ccc(Cn2c(=O)c3ccccc3n3c(-c4cccc(OC)c4OC)nnc23)cc1 | 16µM* | x | x | x | u | 0
SMILES | TDP1 cell noCPT | IL-1B inflam inh | RORgamma inh | Gal4-VP16 FLuc | TDP1 cell CPT | LDHA inh
CC(C)CCNc1nc(N)c([N+](=O)[O-])c(NCC2CCCO2)n1 (stereo not drawn) | u | 28 | u | 3% | 15µM* | -5
Cc1ccc(C)c(N2CCN(C(=O)CCn3c(=S)[nH]c4cc5c(cc4c3=O)OCO5)CC2)c1 | u | 59 | u | -3% | u | 0
CC1(Cc2ccc(F)cc2)C(=O)Nc2c(Cl)ccc(Cl)c21 (stereo not drawn) | u | -59* | x | x | u | 1
CSc1ccc(NC(=O)N2CCC(C(=O)c3ccc(F)cc3)CC2)cc1 | u | -69* | 8% | 0% | u | 0
Nc1nn(Cc2ccc(Cl)cc2Cl)cc1Cl | x | x | x | x | x | 1
CC1(Cc2ccccc2Cl)C(=O)Nc2c(Cl)cccc21 (stereo not drawn) | u | -25 | x | x | 29µM* | -3
Cc1ccc(Cl)cc1NS(=O)(=O)c1ccc(-n2cccn2)cc1 | -19% | 12 | 2% | 0% | u | 2
COc1cc2c(cc1OC)C1(Nc3c-2c(Cc2ccccc2)nn3-c2ccccc2)C(=O)Nc2ccccc21 (stereo not drawn) | 23µM* | -18 | 27% | -6% | u | -6
COc1ccc(-c2cn3cc(C(F)(F)F)cc(Cl)c3n2)cc1 | 18µM* | 58 | -3% | 0% | u | -1
O=C(NC(c1ccc(Cl)cc1)c1ccsc1)C1CCN(Cc2cccc(C(F)(F)F)c2)CC1 (stereo not drawn) | 4.1µM* | -70* | x | x | 4.1µM* | -4
COc1ccc(N(CC(=O)NCc2ccco2)S(=O)(=O)c2ccc(C)cc2)cc1OC | -38% | 13 | -7% | -5% | 2% | -8
COc1ccc(NC(=O)c2ccc3c(c2)CCN3S(=O)(=O)c2ccccc2)cc1 | u | -56* | 43% | -10% | u | 1
Cc1ccc(CN2CCCCC2C(=O)Nc2ccc(Oc3cccnc3)cc2)o1 (stereo not drawn) | 7.3µM* | 30 | -9% | 11% | 5.2µM* | 1
CCN(C(=O)c1cnc(N2CCOCC2)c2ccccc12)c1ccccc1C | x | x | x | x | x | -1
C=C(C)CC1(NC(C)c2ccccc2)CCCCC1 (stereo not drawn) | u | 12 | -20% | -17% | 23µM* | 3
CC(C)CNC(=O)c1c(-n2cnnn2)sc2c1CCC2 | x | x | x | x | x | 1
Cc1ccc(C(=O)NCC(c2cccnc2)N2CCc3ccccc32)cc1C (stereo not drawn) | 15µM* | x | x | x | 7.3µM* | -4
O=C(Nc1ccc(F)cc1)C(c1cc2ccccc2o1)N1CCN(c2ccncc2)CC1 (stereo not drawn) | 23µM* | u | x | x | 21µM* | 1
CC(=O)Nc1ccc(-c2csc(Nc3ccc(C)cc3)n2)cc1 | x | x | x | x | x | 1
CCN1CCCC1CN(Cc1cc2ccc(C)cc2[nH]c1=O)C(=S)Nc1ccc(OC)cc1 (stereo not drawn) | 5.2µM* | -106* | -7% | 6% | u | -2
O=C(Cn1nc(-c2ccccc2Cl)ccc1=O)Nc1ccccc1-c1ccccc1 | 18µM* | 1 | -5% | 0% | u | 5

Bioassay records (PubChem BioAssay)
